Source: PubChem
In the library only some 2.4% were active in any assay of this set; here they are far more common.
TDP1 inh: qHTS Assay for Inhibitors of Tyrosyl-DNA Phosphodiesterase (TDP1); Tyrosyl-DNA phosphodiesterase 1 (Homo sapiens), Q9NUW8; recombinant TDP1, AlphaScreen DNA substrate cleavage; Potency, µM (titrated, usually from 130 µM), actives largely listed as inhibitors; hit rate 0.28% among 350,000; AID 485290, 2010; note: nearly all actives have a fitted effect of over 40% in size
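Compounds were preincubated with Tdp1 (1 nM final) for 15 min at room temperature before substrate (15 nM final) started a 5 min reaction; beads (10 ug/ml final) were then added for 10 min before AlphaScreen detection.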
12-LOX inh: Primary qHTS assay for inhibitors of human arachidonate 12S-lipoxygenase (ALOX12): Round 2 | AID 1671190, 2021 | hit rate 1.1% among 580,000 | Polyunsaturated fatty acid lipoxygenase ALOX12 (Homo sapiens), P18054 | purified 12hLO, xylenol orange hydroperoxide absorbance | Potency, µM (doses to about 108 µM), actives largely listed as inhibitors
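Hydroperoxide product was detected by ferrous iron/xylenol orange as the 573 to 405 nm absorbance ratio. Arachidonic acid at 40 uM (final) was turned over for 30 min at room temperature by 150 nM human 12hLO, pH 7.0 Hepes buffer, after 15 min compound preincubation.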
Rango complex inh: qHTS Assay for Inhibitors of Rango (Ran-regulated importin-beta cargo) - Importin beta complex formation. Importin subunit beta-1 (Homo sapiens), Q14974. Rango CFP/YFP FRET sensor + importin beta, 45 min. Potency, µM (top dose mostly 92.2 µM). hit rate 0.031% among 340,000. AID 540263, 2011; calls by dose curve; note: nearly all actives have a fitted effect of over 15% in size
Target sequence (Q14974 whole entry, looked up): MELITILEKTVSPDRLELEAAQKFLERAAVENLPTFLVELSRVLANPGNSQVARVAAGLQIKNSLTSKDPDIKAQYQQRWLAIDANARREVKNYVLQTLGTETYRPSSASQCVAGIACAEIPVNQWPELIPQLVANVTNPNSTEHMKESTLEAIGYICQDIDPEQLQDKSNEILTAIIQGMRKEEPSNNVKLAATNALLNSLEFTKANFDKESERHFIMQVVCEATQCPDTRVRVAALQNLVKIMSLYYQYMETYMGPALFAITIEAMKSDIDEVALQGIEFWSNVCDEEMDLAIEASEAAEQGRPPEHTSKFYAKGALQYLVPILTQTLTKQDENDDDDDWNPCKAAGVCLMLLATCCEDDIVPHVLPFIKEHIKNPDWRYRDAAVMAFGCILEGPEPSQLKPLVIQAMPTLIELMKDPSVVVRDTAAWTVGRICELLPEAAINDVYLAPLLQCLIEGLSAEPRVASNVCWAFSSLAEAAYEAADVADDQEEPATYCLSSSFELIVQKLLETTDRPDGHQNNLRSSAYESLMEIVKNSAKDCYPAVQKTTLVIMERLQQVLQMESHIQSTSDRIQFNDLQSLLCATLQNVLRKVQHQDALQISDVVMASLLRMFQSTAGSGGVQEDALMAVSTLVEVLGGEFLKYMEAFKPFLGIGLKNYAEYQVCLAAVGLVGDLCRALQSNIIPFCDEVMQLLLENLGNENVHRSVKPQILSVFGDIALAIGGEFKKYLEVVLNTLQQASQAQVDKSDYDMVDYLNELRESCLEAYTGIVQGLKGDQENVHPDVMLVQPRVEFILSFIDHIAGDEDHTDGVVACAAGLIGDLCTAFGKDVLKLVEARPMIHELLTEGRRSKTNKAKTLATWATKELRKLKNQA
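Inhibition scored from the CFP 486 nm/YFP 530 nm FRET ratio 45 min after adding 0.125 microM importin beta to 50 nM Rango biosensor preincubated 5 min with compound (room temperature, PBS with DTT, Tween-20, BSA). No-importin wells as positive control.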
Rango dissoc inh: qHTS Assay for Inhibitors of RanGTP induced Rango (Ran-regulated importin-beta cargo) - Importin beta complex dissociation; Snurportin-1 (Homo sapiens) + GTP-binding nuclear protein Ran (Homo sapiens) + Importin …; Biochemical FRET Rango-importin beta, RanGTP-induced dissociation; Potency, µM (series often up to 46.1 µM); hit rate 0.071% among 340,000; calls by dose curve; note: nearly all actives have a fitted effect of over 45% in size
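Compounds sat 5 min at room temperature with 0.1 uM Rango biosensor plus 0.25 uM importin beta, then FRET pre-read. RanGTP-RCC1 (0.6 uM Ran, 2mM GTP, 0.2 uM RCC1) added for 45 min, and the CFP/YFP post-read measured blocked complex dissociation.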
TSG101-PTAP inh: qHTS Assay for Iinhibitors of HIV-1 Budding by Blocking the Interaction of PTAP/TSG101. Tumor susceptibility gene 101 protein (Homo sapiens), Q99816. Fluorescence polarization, FITC-PTAP peptide / Tsg101 binding. Potency, µM (doses to about 115 µM), actives largely listed as inhibitors. 340,000 tested, under 10 active; active = well fitted inhibition curve with a large enough effect in the main read-out, with a control signal flat, not every such curve was filed as active; inconclusive = small, poorly fitted or top-dose-only effect, or effect the other way, or a change in a side signal; inactive = no such curve, though single readings can be large or run the other way
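Steps: Tsg101 binding domain dispensed (10 uM final), compounds pinned in DMSO, FITC-labeled PTAP-motif peptide added (50 nM final); after 20 min binding at room temperature, polarization measured.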
ClpP mod: qHTS Assay for Activators of ClpP | ATP-dependent Clp protease proteolytic subunit (Bacillus subtilis (strain 168)), P80244 | Potency, µM (doses to about 57.5 µM) | AID 651965, 2013 | hit rate 1.9% among 340,000 | purified B. subtilis ClpP, FRET peptide cleavage, 20 min; active = well fitted falling curve with a large enough effect; inconclusive = small, poorly fitted or top-dose-only effect; inactive = no such curve, though single readings can be large or run the other way; note: the source files actives as falling curves though it sought activators and does not explain the sign; nearly all actives have a fitted effect of over 65% in size
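ClpP 10 microg/mL final, pH 8 Tris/KCl buffer with BSA, glycerol, Tween-20; compound pinned in; FRET-FV substrate; RT 20 min; Ex320/Em430; ΔFRET vs ADEP 5.8 microM, DMSO, no enzyme.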
Numbers stand for hits; 0 = inactive; ? = inconclusive; - = no result shown; [ ] = dose if it differs, or a comment. Unless noted, calls come from the whole dose curve; as a rule, active = well fitted curve in the direction sought with a large enough effect; inconclusive = small, poorly fitted or top-dose-only effect, or another doubt; inactive = no such curve, though single readings can be large; an effect the other way counts as inactive or inconclusive.

SMILES	TDP1 inh	12-LOX inh	Rango complex inh	Rango dissoc inh	TSG101-PTAP inh	ClpP mod
Cc1nnc(Cl)c2nn(-c3ccccc3F)c(C)c12	0	0	0	0	0	28µM
Nc1nc(COc2ccccc2C=O)nc(Nc2ccccc2)n1	0	0	0	0	0	25µM
N#CCN(CC#N)C(=O)Cc1cccs1	-	32µM	-	-	-	-
CCc1ccc(CNC(=O)c2nn(-c3ccc(C)c(C)c3)nc2CO)cc1	0	0	-	-	-	3.5µM
O=C(O)Cc1ccc(S(=O)(=O)Cc2ccccc2)cc1	-	1µM	-	-	-	-
Cc1ccc([C@H]2C(C(=O)O)=C[C@@H](CC3CCCC3)N2S(=O)(=O)c2ccc(C)cc2)cc1	0	40µM	0	0	0	0
CC1(C)CC(=O)C(=Cc2cn(-c3ccccc3)nc2-c2ccccc2)C(=O)C1	-	0	0	0	0	0
C=CCc1ccccc1OCC(=O)OCCNC(=O)c1cccnc1	0	40µM	0	0	0	0
Fc1ccccc1Sc1ccccc1CNC1=NCCN1	0	?	0	0	0	0
CCOc1cc2[nH]c(=S)n(CCN3CCCCC3CC)c(=O)c2cc1OCC (stereo unspecified)	0	?	0	0	0	0
Cc1cc(=O)n(CC(=O)Nc2cc(Cl)ccc2C)c(N2CCOCC2)n1	-	0	-	-	-	-
CCCCNc1nc2c(c(=O)n(C)c(=O)n2C)n1Cc1ccc(Br)cc1	-	0	-	-	-	-
O=C(C1CCCN1c1nc2ncccc2o1)N1CCN(c2ncccn2)CC1 (stereo unspecified)	-	0	-	-	-	-
COCc1nc2c(NC(=O)CC3CCCCC3)cccn2n1	-	0	-	-	-	-
O=C(CSC1CCCCC1)N1CCN(c2ccccc2)CC1	0	?	0	0	0	0
CC(C)CC1=NN(C(=O)CSCc2ccccc2Cl)C(O)(C(F)(F)F)C1 (stereo unspecified)	-	0	-	-	-	-
c1csc(Cn2c(-c3cccs3)nc3ccccc32)c1	0	0	0	0	0	32µM
COc1ccc(C(=O)C(CCC(CNC(C)(C)C)C(=O)c2ccc(OC)cc2)CNC(C)(C)C)cc1 (stereo unspecified)	0	0	0	0	0	28µM
COc1ccc(C(c2nnnn2CS(=O)(=O)c2ccc(C)cc2)N2CCN(c3ncccn3)CC2)cc1 (stereo unspecified)	0	?	0	0	0	31.6µM
CCc1ccc(NC(=O)N2CC(c3nnc(-c4ccncc4)o3)C3(CCOCC3)C2)cc1 (stereo unspecified)	-	0	-	-	-	-
CCOC(=O)C(CCc1ccccn1)c1ccccc1 (stereo unspecified)	-	0	0	0	0	7.9µM
O=C(O)C1=C(C2CCCCC2)C(=O)c2ccccc21	-	0	0	0	0	0
Cc1ccc(CN2C(=O)[C@@H]3C[C@@H](O)CN3C3(CN(C4Cc5ccccc5C4)C3)C2=O)o1	-	0	-	-	-	-
CN(CC(=O)Nc1ccc(F)c(F)c1F)C(=O)CCc1nc2sc3c(c2c(=O)[nH]1)CCCC3	0[0.505 µM]	18µM	?	0	0	-
Cc1ccc(C)c(C(=O)N2CCOC(CCCc3ccccc3)C2)c1 (stereo unspecified)	-	0	-	-	-	-
SMILES	TDP1 inh	12-LOX inh	Rango complex inh	Rango dissoc inh	TSG101-PTAP inh	ClpP mod
O=C1c2ccccc2NC(c2cnn(-c3ccccc3)n2)N1c1ccccc1 (stereo unspecified)	-	0	-	-	-	-
CSc1nc(=O)c2c(n1C)NC(=O)CC2c1cc(C)ccc1C (stereo unspecified)	-	0	-	-	-	-
COc1ccc(C2C(C#N)=C(N)OC3=C2C(=O)CC(c2ccccc2)C3)cc1 (stereo unspecified)	-	0	-	-	-	-
CC(C)Cn1c(N)c(C(=O)COC(=O)C2Cc3ccccc3CN2S(C)(=O)=O)c(=O)n(C)c1=O (stereo unspecified)	28µM	0	0	0	0	0
Cc1cc(C)cc(C(=O)NC(=S)Nc2ccc3c(c2)OCCO3)c1	0	6.3µM	0	0	0	0
O=C(C[n+]1cccc2ccccc21)c1ccccc1	0	0	?	0	0	0
COc1cc2c(cc1OC)C(c1ccc(N(C)C)cc1)CC(=O)N2 (stereo unspecified)	0	0	0	0	0	10µM
O=C(c1ccoc1)N1CCC(n2cc(-c3nc(-c4ccccc4)no3)nn2)C1 (stereo unspecified)	-	0	-	-	-	-
O=S(=O)(c1ccc(Cl)cc1)c1nc(-c2ccccc2Br)oc1NCc1ccccc1	0[12.3 µM]	0	-	-	-	20µM
Cc1cc(N2CCN(C)CC2)nc2ccc(NC(=O)CCC(=O)NCc3ccco3)cc12	0	0	?	0	0	22µM
NC(=O)COc1ccc(/C=C2\C(=O)ON=C2c2ccccc2)cc1	0	7.1µM	0	0	0	0
O=C(COc1ccc(Cl)cc1)NCc1n[nH]c(=O)c2ccccc12	56.2µM	0	0	0	0	0
CC(NC(=O)/C(C#N)=C\c1ccc(C(C)(C)C)cc1)c1ccccc1 (stereo unspecified)	-	0	-	-	-	-
O=C(/C=C/c1ccc(-c2ccccc2Cl)o1)c1ccccc1Br	-	4.5µM	-	-	-	-
CCOc1ccc(NC(=O)N2CCc3cc(OC)c(OC)cc3C2CNC(=O)CC)cc1 (stereo unspecified)	-	0	-	-	-	-
COc1cnc(N(C)C)nc1Sc1ccc(Cl)cc1	0	0	0	0	0	32µM
COc1ccccc1-c1c(C)c(C)nc(N)c1C#N	0	0	0	0	0	22µM
O=C(C1CCCC1)N1CC2(CCCN(C3COC3)C2)Cc2ccccc21 (stereo unspecified)	-	0[6.33 µM]	-	-	-	-
CSCCOC(=O)c1[nH]c2c(c1C)C(=O)CC(c1ccco1)C2 (stereo unspecified)	13µM	0	0	0	0	0
CC1=CCC2C(C1)C2(C)C (stereo unspecified)	-	79µM	-	-	-	-
CNc1ccc(Br)cc(C(=O)/C=C/c2ccc(Cl)cc2Cl)c1=O	0	13µM	?	0	0	-
Cc1[nH]c2c(F)cccc2c1CC(=O)N1CCCC(c2nc(C(C)C)no2)C1 (stereo unspecified)	-	0	-	-	-	-
Fc1cccc(NC(=S)NNc2c3ccccc3nc3ccccc23)c1	0	40µM	?	?	0	-
